Measurements: PubChem BioAssay AID651808 (Broad Institute, 2012)
Where “and” joins values, the source holds several entries; their conditions need not be identical. Equal values may be shown once. Results filed as inconclusive are left out. Calls of active or inactive are those of the source. The rule behind the calls is not given here.

Assay: dose response, DH231 delta cqsS, luminescence, dry powder (AID 651808)
Conditions: V. cholerae DH231 delta cqsS, luxCDABE luminescence, 6 h, stronger effect = higher value
[1] = measured here: test 1 replicate run, at 80 µM, test 1

With `O=C(Cc1cccc(F)c1)NC1CCCC1` the max activity (light induction) (at 80 µM, test 2) was -4.2% (inactive).
In the case of `CCCn1nnnc1NCc1ccc(C(C)C)cc1`, the max activity (light induction) (at 80 µM, test 2) is reported as -51.3% (inactive) and the max activity (light induction) [1] is reported as -24.4%.
In the case of `CC(C)c1ccc(CNc2nnnn2C)cc1`, the max activity (light induction) (at 80 µM, test 2) is reported as -24.7% (inactive) and the max activity (light induction) (measured here: test 1 replicate run, at 0.0042 µM, test 1) is reported as 39.1%.
With `CCn1nnnc1NCc1ccc(C(C)C)cc1` the max activity (light induction) (at 80 µM, test 2) was -41.8% (inactive) and -46.4% (inactive) and the max activity (light induction) [1] was -24.1% and -23.5%.
In the case of `O=C(Cc1ccc(-c2ccccc2)cc1)NC1CCCC1`, the max activity (light induction) (at 80 µM, test 2) is reported as -13.9% (inactive) and -5.11% (inactive).
For `O=C(Cc1ccc(-c2ccccc2)cc1)NC1CCOCC1`, the max activity (light induction) (at 80 µM, test 2) was -9.06% (inactive).
For `CCC(C)NC(=O)Cc1ccc(-c2ccccc2)cc1` (configuration not stated), the max activity (light induction) (at 80 µM, test 2) was -31.1% (inactive).
In the case of `CCn1nnnc1NCc1ccc(N2CCCC2)cc1`, the max activity (light induction) (at 80 µM, test 2) is reported as -52.6% (inactive) and the max activity (light induction) [1] is reported as -42.4%.
In the case of `O=C(Cc1ccccc1Cl)NC1CCCC1`, the max activity (light induction) (at 80 µM, test 2) is reported as -18.1% (inactive).
With `O=C(Cc1cccc(OC(F)(F)F)c1)NC1CCCC1` the max activity (light induction) (at 80 µM, test 2) was -5.92% (inactive).
In the case of `CCCn1nnnc1NCc1ccc(N2CCCC2)cc1`, the max activity (light induction) (at 80 µM, test 2) is reported as -55.4% (inactive) and the max activity (light induction) [1] is reported as -46.1%.
In the case of `O=C(Cc1ccccc1OC(F)(F)F)NC1CCCC1`, the max activity (light induction) (at 80 µM, test 2) is reported as -14.6% (inactive).
With `CS(=O)(=O)c1ccc(CC(=O)NC2CCCC2)cc1` the max activity (light induction) (at 80 µM, test 2) was -47.4% (inactive).
With `Cn1nnnc1NCc1ccc(N2CCCC2)cc1` the max activity (light induction) (at 80 µM, test 2) was -32.9% (inactive) and the max activity (light induction) [1] was -32.2%.
In the case of `O=C(Cc1ccccc1F)NC1CCCC1`, the max activity (light induction) (at 80 µM, test 2) is reported as 0.357% (inactive).
For `CCCn1nnnc1NCc1ccccc1Cl`, the max activity (light induction) (at 80 µM, test 2) was -58.8% (inactive) and the max activity (light induction) (measured here: test 1 replicate run, at 0.35 µM, test 1) was 43.6%.
With `O=C(NCc1ccc(-c2ccccc2)cc1)C1CCCC1` the max activity (light induction) (at 80 µM, test 2) was -17% (inactive).
With `O=C(Cc1ccc(-c2ccccc2)cc1)NC1CCC1` the max activity (light induction) (at 80 µM, test 2) was -12.2% (inactive).
For `CCC(CC)NC(=O)Cc1ccc(-c2ccccc2)cc1`, the max activity (light induction) (at 80 µM, test 2) was -17.5% (inactive).
In the case of `CCn1nnc(NCc2ccc(C)cc2)n1`, the max activity (light induction) (at 0.35 µM, test 2) is reported as 39.1% (inactive) and the max activity (light induction) [1] is reported as -23%.
In the case of `O=C(Cc1ccc(-c2ccccc2)cc1)NC1CCCCC1`, the max activity (light induction) (at 80 µM, test 2) is reported as -14.6% (inactive).
With `CC(C)NC(=O)Cc1ccc(-c2ccccc2)cc1` the max activity (light induction) (at 80 µM, test 2) was -26.8% (inactive).
With `O=C(Cc1ccccc1C(F)(F)F)NC1CCCC1` the max activity (light induction) (at 80 µM, test 2) was -7.17% (inactive).
In the case of `COc1ccc(CC(=O)NC2CCCC2)cc1`, the max activity (light induction) (at 80 µM, test 2) is reported as -4.11% (inactive).
